# Assay outcomes from PubChem.
# ALOX12 inh: ALOX12 (human) lipoxygenase inhibition | P18054 | purified 12hLO, xylenol orange hydroperoxide absorbance | Potency, µM (highest dose often 108 µM), actives largely listed as inhibitors | hit rate 1.1% among 580,000 | AID 1671190
# Target sequence (P18054 whole entry, looked up): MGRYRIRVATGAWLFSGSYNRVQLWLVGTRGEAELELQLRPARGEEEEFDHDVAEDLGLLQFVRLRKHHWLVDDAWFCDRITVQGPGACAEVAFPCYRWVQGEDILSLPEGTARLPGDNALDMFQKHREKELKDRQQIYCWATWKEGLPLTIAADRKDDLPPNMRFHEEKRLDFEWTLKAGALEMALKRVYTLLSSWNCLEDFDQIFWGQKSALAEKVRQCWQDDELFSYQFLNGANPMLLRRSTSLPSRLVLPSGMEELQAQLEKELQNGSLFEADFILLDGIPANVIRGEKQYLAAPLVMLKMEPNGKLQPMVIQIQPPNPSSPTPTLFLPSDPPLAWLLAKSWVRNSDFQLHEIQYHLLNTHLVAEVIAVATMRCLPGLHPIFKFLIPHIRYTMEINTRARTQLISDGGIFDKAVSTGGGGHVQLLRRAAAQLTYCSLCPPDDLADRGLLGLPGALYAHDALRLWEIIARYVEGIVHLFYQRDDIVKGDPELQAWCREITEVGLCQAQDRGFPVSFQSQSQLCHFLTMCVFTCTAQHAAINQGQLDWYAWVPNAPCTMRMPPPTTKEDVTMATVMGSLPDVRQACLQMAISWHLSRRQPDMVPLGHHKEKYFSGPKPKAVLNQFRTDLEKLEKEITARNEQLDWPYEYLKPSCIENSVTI
#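 Purified human 12hLO at 150 nM in 25 mM Hepes, 0.01% Triton X-100, pH 7.0, preincubated 15 min at room temperature with compound. Reaction started with 40 uM arachidonic acid, 30 min at room temperature. Hydroperoxide measured by Fe-xylenol orange, 573/405 nm absorbance ratio.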
# IL-1B inflam inh: inflammasome signaling inhibition, IL-1 beta readout; activity change, % at 57.5 µM; AID 743279; hit rate 4.7% among 360,000; THP-1 LPS/ATP IL-1B secretion, AlphaLISA, 16 h; active compounds read low; in the data active = activity change below about -50%; inconclusive = mostly about -30% to -49%
#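 THP-1 cells pretreated 1 hr with compounds (up to 57.5 uM final), then stimulated with LPS (250 ng/mL final) plus ATP (1.25 mM final); secreted IL-1B measured by AlphaLISA after 16 hr, decreased signal indicating inhibition.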
# HT1080NT lethal: kills 2HG-producing HT-1080-NT fibrosarcoma cells | AID 686970 | HT-1080-NT fibrosarcoma viability, CellTiter-Glo ATP luminescence, 48 h | hit rate 1.6% among 360,000 | Potency, µM (top dose mostly 46.1 µM), hits mostly cytotoxic;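 note: NT is the 2HG producing partner of a matched IDH1 knockdown line; nearly all actives have a fitted effect of over 55% in size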
#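 Toxicity toward the 2HG-producing NT line was scored as %Activity, normalised to DMSO and no-cell wells, from CellTiter-Glo luminescence after 48 hours' treatment.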
# TDP1 cell noCPT: qHTS for Inhibitors of human tyrosyl-DNA phosphodiesterase 1 (TDP1): qHTS in cells in absence of CPT; DT40 Tdp1-/- hTDP1 cells, no CPT, ATP luminescence, 48 h; Potency, µM (top dose mostly 46.2 µM), most hits filed as inhibitors; hit rate 15% among 420,000; note: nearly all actives have a fitted effect of over 55% in size
#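 Stably hTDP1-transfected Tdp1-null chicken DT40 cells were treated with library compounds minus camptothecin and grown for at least 48 hr at 37 °C, after which cellular ATP was quantified by luminescence.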
# TDP1 cell CPT: growth inhibition of DT40 Tdp1-/-;hTDP1 cells with camptothecin (screen for TDP1 inhibitors); hit rate 12% among 420,000; chicken DT40 Tdp1-/-;hTDP1 cells + 20 nM CPT, ATP luminescence, 48 h; AID 686979; Potency, µM (top dose mostly 46.2 µM), usual class: inhibitors; note: nearly all actives have a fitted effect of over 55% in size
#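 Cell growth measured by CellTiter-Glo luminescence after a minimum 48 h, 37 C compound exposure with 20 nM CPT in Tdp1-knockout DT40 cells stably expressing hTDP1, seeded 400/well; qHTS titration format.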
# HT1080 IDH1KD tx: toxicity to HT-1080 IDH1 knockdown cells (counter line); Potency, µM (series often up to 46.1 µM), hits mostly cytotoxic; hit rate 2% among 360,000; HT-1080 IDH1 knockdown viability, ATP luminescence, 48 h; AID 686971
#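 Assay cells: HT-1080 with IDH1 knockdown, 750 per well, RPMI/5% FBS. Exposure: 48 h at 37 °C following 2 h pre-incubation. Read: CellTiter-Glo luminescence; fitted concentration-response, curve class assigned.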
# Hits are given with their value; . = inactive; ? = inconclusive; / = no result shown; [ ] = another dose, or the depositor's remark. This is one part of a sample in which hits are shown more often than they occur. Unless noted, calls come from the whole dose curve; as a rule, active = well fitted curve in the direction sought with a large enough effect; inconclusive = small, poorly fitted or top-dose-only effect, or another doubt; inactive = no such curve, though single readings can be large; an effect the other way counts as inactive or inconclusive.
SMILES,ALOX12 inh,IL-1B inflam inh,HT1080NT lethal,TDP1 cell noCPT,TDP1 cell CPT,HT1080 IDH1KD tx
Cc1cccc(CN2C(=O)CCSc3ccc(Cl)cc32)c1,.,.,.,10.3µM,?,.
CC1=C(C(=O)NC2CCCCCC2)C2(CCCCCC2)OC1=O,.,/,/,/,/,/
O=C(CCSCc1ccccc1Cl)NCCc1ccccc1,.,/,/,.,.,/
CCOC(=O)c1ccc(NC(=O)CN(Cc2ccc(C)cc2)S(=O)(=O)c2ccc(C)cc2)cc1,.,/,/,13µM,13µM,/
Cc1ccc(NC(=O)c2c3c(nc4ccccc24)CCC3)cc1S(=O)(=O)N(C)C,.,.,.,?,16µM,.
N#Cc1nc(-c2cccc(Cl)c2)oc1NCCCN1CCOCC1,.,/,/,/,/,/
COc1ccc(C(=O)NCC(c2ccc(N(C)C)cc2)N2CCCC2)cc1 (stereo unspecified),.,/,/,?,?,/
C=CCOn1c(=O)c(-c2ccccc2)[n+]([O-])c2ccccc21,.,.,.,.,.,.
O=C(Nc1ccc(CN2CCOCC2)cc1)c1cccc(-c2cc3ccccc3oc2=O)c1,.,?,.,?,16.4µM,?
Cc1cccc(C(=O)N2CCN(CCNC(=O)C(=O)Nc3ccccc3)CC2)c1,.,/,/,/,/,/
CC(C)(N)c1ccc(-c2nc3ccccc3nc2-c2ccccc2)cc1,.,/,/,/,/,/
COc1ccc(C(=O)C[n+]2cccc3cc(OC)ccc32)cc1,.,.,.,21µM,?,.
CN1C(=O)CO[C@H](c2ccc(NC(=O)C3CCCC3)cc2)[C@H]1CO,.,/,/,/,/,/
Cc1nc2ccc(C(=O)N/N=C/c3cc([N+](=O)[O-])ccc3O)cc2[nH]1,.,.,.,.,.,.
Cc1ccc(CSCCC(=O)N2CCN(c3ccc(F)cc3)CC2)cc1,.,/,/,.,.,/
Cn1c(N2CCN(C(=O)Nc3ccc(C(F)(F)F)cc3)CC2)nc2ccccc21,.,.,.,20.6µM,18.4µM,.
COc1ccc(C(=O)N2CCC(c3nc(-c4ccc(S(=O)(=O)N5CCCC5)cc4)no3)CC2)cc1,.,/,/,21µM,23µM,/
O=C(Nc1ccncc1)C1CCN(S(=O)(=O)c2c(Cl)cccc2Cl)CC1,.,.,.,18µM,?,.
Cc1ccc(-c2noc(-c3ccc(Br)cc3)n2)s1,.,/,/,/,/,/
O=c1c2c(n3cnnc3n1C1CCCCC1)-c1ccccc1CC21CCCCC1,.,.,.,26µM,21µM,.
O=C(Cn1ncc(Cl)c(Cl)c1=O)N1CCN(Cc2ccccc2)CC1,.,.,?,3.3µM,3.3µM,?
CCCN(CC1CCOC1)C(=O)Nc1ccc(C)c(F)c1 (stereo unspecified),.,/,/,/,/,/
COc1ccc2c(=O)n(CC(=O)N3CCCOCC3)ccc2c1OC,.,/,/,/,/,/
O=C1NC(c2cccc3ccccc23)Nc2ccccc21 (stereo unspecified),?,.,1.3µM,0.92µM,0.58µM,0.73µM
O=C(CSc1nc2ccccc2o1)NC(=O)NC1CCCCC1,.,/,/,/,/,/
SMILES,ALOX12 inh,IL-1B inflam inh,HT1080NT lethal,TDP1 cell noCPT,TDP1 cell CPT,HT1080 IDH1KD tx
O=C(Nc1cnc(-c2ccc(Cl)cc2)nc1)C1CCC1,.,/,/,/,/,/
COC(=O)c1c(NC(=O)C(C)(C)C)sc2c1CCN(Cc1ccccc1)C2,?,.,.,?,16µM,.
CCOc1ccc(CCN2C(=S)N([C@@H](Cc3ccccc3)CN3CCC[C@@H]3CN3C(=S)NC[C@@H]3CC(C)C)C[C@@H]2Cc2ccccc2)cc1,?,.,.,15µM,?,.
CSCCC(=O)Nc1cc(S(=O)(=O)N2CCOCC2)ccc1N1CCN(C)CC1,.,-72.2,.,.,.,.
CCNC(=O)/C=C1\NC(C)(C)Cc2c1ccc1ccccc21,.,?,?,21µM,?,.[9.24 µM]
CCS(=O)(=O)n1nc(-c2ccco2)nc1NCc1ccc(C(C)C)cc1,.,/,/,16µM,?,/
CCCCn1c(=O)[nH]c(=O)c2c1ncn2Cc1ccco1,.,.,.,.,.,.
CC(=O)N1CCC2(CNS(=O)(=O)c3cnccc3O2)C1 (stereo unspecified),.[6.33 µM],/,/,/,/,/
CCOC(=O)c1ccc(NC(=O)c2c(NCc3ccc(OC)c(OC)c3OC)sc3c2CCC(C)C3)cc1 (stereo unspecified),?,/,/,25.9µM,?,/
COCCN(CCOC)CC[C@@H]1CC[C@H](O)[C@@H](C(=O)Nc2ccccc2)O1,.,/,/,/,/,/
COc1ccc(/C=C/C(=O)CC(O)(c2ccccc2)C(F)(F)F)cc1 (stereo unspecified),.,?,?,?,?,?
CCc1ccc(-n2c(=O)c3c4c(sc3n(Cc3cc(=O)n5c(C)cccc5n3)c2=O)CCC4)cc1,.,/,/,12µM,?,/
O=C1CCCN1c1ccc(S(=O)(=O)NCCc2ccc(Cl)cc2)cc1,.,.,.,?,?,?
Cc1cccc(NC(=O)c2oc3ccccc3c2NC(=O)c2nn(-c3cccc(C)c3)ccc2=O)c1,.,/,/,/,/,/
Cc1ccc2oc(=O)n(Cc3ccccc3OC(C)C)c2c1,.,.,.,15µM,?,.
Cc1cc(C)c(NC(=O)c2cc(S(=O)(=O)N3CCN(c4ccccc4F)CC3)ccc2F)c(C)c1,.,/,/,4.11µM,?,/
S=C(Nc1ccccc1)Nc1ccc(Br)cc1,.,.,.,21µM,16µM,.
O=C(CCCn1c(=O)c2ccccc2n(CC(=O)Nc2ccc(F)cc2F)c1=O)NCc1ccccc1Cl,.,/,/,?,16µM,/
COc1ccc(CCC(=O)NCCS(=O)(=O)N2CCN(c3ccccc3F)CC2)cc1,.,.,.,?,?,.
CC(=O)OCC1(C)CN(c2ccccc2)N(C(C)=O)C1=O (stereo unspecified),.,.,20.6µM,20.6µM,?,?
COc1cc2nc(CSCC(=O)NC3CC(C)(C)NC(C)(C)C3)[nH]c(=O)c2cc1OC,.,/,/,/,/,/
c1ccc(Oc2ccccc2-c2cc(NCCc3cccnc3)n3nccc3n2)cc1,.,.,?,?,18.4µM,.
Cc1ccc(/C=C/c2onc(C)c2S(=O)(=O)N2CCC(C(=O)Nc3ccc(C)c(N(C)C)c3)CC2)cc1,.,/,/,9.2µM,8.2µM,/
COc1cc(OC)c2c(-c3ccccc3)cc(=O)oc2c1C(CCN1CCN(c2ccccc2)CC1)c1ccc(N(C)C)cc1 (stereo unspecified),.,.,.,23µM,15µM,.
